Measured values taken from the supplement of paper PMC9948646.

tested on: gramicidin D channels in DC22:1PC lipid vesicles (bilayer-modifying potency); experiment: initial Tl+ fluorescence quench rate relative to no-drug control (NormRate, gramicidin monomer-dimer shift) (ratio (fold of control)); higher = stronger bilayer-modifying effect (equilibrium shifted toward conducting dimers), active = 1.5 or more; settings: 10 µM; lipid concentration 50 µM; temperature: 25 °C
Experimental: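 Stopped-flow fluorescence quench assay: ANTS-loaded DC22:1PC large unilamellar vesicles doped with gramicidin D (1:2000), 50 µM lipid, equilibrated 10 min with 10 µM drug (0.1% DMSO), mixed with Tl+ quench buffer at 25°C. Initial quench rate (Tl+ influx) was fitted with a modified stretched exponential and normalised to the no-drug control rate (NormRate); duplicates from two independent LUV preparations (triplicates for 7 drugs).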

Initial Tl+ fluorescence quench rate, inactive:
c1cncc(NCc2ccc(-c3cc4ccncc4cc3OC3CCNCC3)s2)c1 1.32
CCC(=O)Nc1ccccc1C(=O)Nc1ccccn1 1.12
O=C(N[C@H]1CCN(c2ccnc3ccccc23)C1)c1cccc(C(F)(F)F)c1 1.27
COc1ccc(C2(C(=O)Nc3ccc(Br)cc3)CCCC2)cc1 1.14
O=C(C1CCN(c2nnnn2-c2ccccc2)CC1)N1CCc2ccccc2C1 1.23
CC(=O)Nc1ccc(-c2noc(C[C@@H]3CCCN(Cc4cccc(F)c4C)C3)n2)cc1 1.29
Cc1cc(C)nc(-n2nc(C)cc2Nc2ccccc2)n1 1.32
Cc1ccc2oc(-c3cc(NC(=O)Cc4ccccc4)ccc3Cl)nc2c1 1.18
NC(=O)c1cc(Br)ccc1OCCOc1ccccc1 1.21
CCCc1ccc(S(=O)(=O)Nc2ccc(CN3CCN(CC4CC4)CC3)cc2)cc1 1.42
Nc1cccnc1Nc1ccc(Cl)cc1 1.05
c1ccc2c(c1)CN(CC1CC1)CC1(CCN(Cc3c[nH]c4cnccc34)CC1)O2 1.06
C[C@H]1C[C@@H]1C(=O)NC1CCN(CC2(c3ccccc3)CCCCC2)CC1 1.06
COc1ccc(-c2nc(-c3cccc(NC(=O)Cc4ccc(F)cc4)c3)no2)cc1OC 1.47
O=C(NC1CC1)c1ccc(N2CCC(Cc3ccccc3)CC2)nc1 1.43
CCn1ncc2c(NC3CCOCC3)c(CNC(=O)c3ccnn3C)c(C)nc21 1.07
Cc1[nH]c2ccccc2c1[C@@H](c1cccs1)N1CCN(C)CC1 1.44
COc1ccc(S(=O)(=O)Nc2ccc(CN3CCN(C(=O)c4cccc(C#N)c4)CC3)cc2)cc1 1.41
O=C(NCc1ccoc1)N1CCN(Cc2ccc3c(c2)OCO3)CC1 1.11
c1ccc(-c2[nH]c3ccccc3c2[C@H](c2ccccn2)N2CCCC2)cc1 1.06
Nc1ncnc2c1ncn2[C@@H]1O[C@H](COS(=O)(=O)NC(=O)c2ccccc2O)[C@@H](O)[C@H]1O 1.02
COc1cncc(-c2cncc(N3CCN(c4ccncc4)CC3)n2)c1 1.11
CC(C)(CN)c1nc(-c2ccc(Cl)c(O)c2)c(-c2ccnc(N)n2)[nH]1 1.15
Cc1cc(O)nc(-n2nc(C)cc2C)n1 1.04
CN1CCN(c2nccc3nc(-c4ccc(F)c(F)c4)[nH]c23)CC1 1.11
COc1cccn2c(C(=O)N3CCCCC3)c(C(F)(F)F)nc12 1.08
CC1=Nc2ccc(Cl)cc2[C@H](c2ccccc2)N1CCNC(=O)CN(C)C 1.07
CCS(=O)(=O)N(Cc1ccco1)Cc1cc2ccc(C)cc2nc1O 1.26
Nc1ncc(-c2cn[nH]c2)cc1-c1nc2cc(Cl)cnc2[nH]1 1.08
CCc1ccc([C@@H](NCc2nc(N)nc(N(C)C)n2)C(C)C)cc1 1.08

Initial Tl+ fluorescence quench rate, active:
CCCn1nnc(NC(=O)COc2ccc(C3CCCCC3)cc2)n1 2.51
CC(=O)N1CCN(c2ccc(Oc3ccc(Cl)cc3O)cc2)CC1 1.51
CN(C)c1cc(NC(=O)Nc2ccccc2)c2ccccc2n1 1.74
CC1=NN(c2nc3ccccc3s2)C(=O)[C@@H]1Cc1cccc2ccccc12 2.18
O=C([C@@H](c1ccc(Cl)cc1)c1cccnc1)N1CCN(c2ccc(C(F)(F)F)cc2)CC1 10.5
CNC(=O)CNc1nc(-c2ccccn2)nc2scc(-c3ccccc3)c12 5.21
C[C@H](C(N)=O)N1CCCC[C@@H]1c1ccc(OCc2cccc(F)c2)cc1 2.68
COc1ccc(-c2cc(NC(=O)c3ccc(F)cc3Cl)ccc2OC)cc1 2.04
Cc1ccc(S(=O)(=O)n2cc(-c3ccnc(N)c3)c3cc(Br)cnc32)cc1 2.5
Cn1ccnc1CNCCS(=O)(=O)c1cccc(Nc2ccc(-c3cccc(F)c3)cn2)c1 2.38
